Efflux pump mplx: inhibitors of Candida efflux pumps in yeast, primary screen, S. cerevisiae, Nile Red, multiplex; AID 485275, 2010; 330,000 compounds, 0.44% hits; S. cerevisiae Candida pump triplex; inhibition, % at 10 µM;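 active means plate passing quality check with inhibition over a set limit, or well fluorescence over plate mean plus 4 SD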;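 further: Nile Red retained in pooled yeast measured as flow cytometry median fluorescence; 0% = buffer negative control and 100% = Enniatin B positive control; higher means more Nile Red kept so more efflux inhibition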
LAP4 TOR yeast: modulators of LAP4-GFP expression in yeast, primary screen, S. cerevisiae, multiplex flow cytometry, MLPCN library; 3 h; median GFP as percent of DMSO wells; GFP response vs DMSO, % at 10 µM; 320,000 compounds, 0.34% hits;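 active means GFP response vs DMSO above a set limit, about the screen mean plus 3 SD, cut at about 150% in these data; inconclusive means under 70 cell events counted for the yeast strain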
MEP2 TOR yeast: modulators of MEP2-GFP levels in yeast, primary screen, S. cerevisiae, multiplex flow cytometry, MLPCN library; S. cerevisiae MEP2-GFP strain, 3 h; 100% = DMSO control level; GFP response vs DMSO, % at 10 µM; 330,000 compounds, 0.51% hits;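 active means GFP response versus DMSO above a set limit, roughly screen mean plus 3 SD, cut at about 180% in these data; inconclusive means fewer than 70 cells counted for a yeast strain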;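 further: median GFP fluorescence of the barcode-gated MEP2-GFP cells per well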
CIT2-GFP yeast: modulators of CIT2-GFP expression in yeast, primary screen, S. cerevisiae, GFP fusion, multiplex flow cytometry, MLPCN library; S. cerevisiae CIT2-GFP strain, 3 h; 100 means same as DMSO wells; GFP response vs DMSO, % at 10 µM; 320,000 compounds, 0.065% hits;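 active means GFP response relative to DMSO above a set limit, near the screen mean plus 3 SD, cut at about 150% in these data; inconclusive means Fewer than 70 cells measured for a yeast strain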;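 further: ratio of well median GFP fluorescence to mean of DMSO wells on the plate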
AGP1 TOR yeast: modulators of AGP1-GFP expression in yeast TOR pathway, primary screen, cell-based, multiplex flow cytometry, S. cerevisiae, MLPCN library; GFP response vs DMSO, % at 10 µM; 320,000 compounds, 0.02% hits; 3 h; GFP as percent of DMSO wells;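 active means GFP response relative to DMSO above a set limit, near screen average plus 3 SD, cut at about 150% in these data; inconclusive means fewer than 70 cells counted for the yeast strain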;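 further: median GFP channel fluorescence of the gated AGP1 strain per well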
RPL19A-GFP yeast: RPL19A-GFP expression modulators in yeast, primary screen, cell-based, S. cerevisiae, multiplex flow cytometry, MLPCN. S. cerevisiae RPL19A-GFP strain, 3 h; active compounds read low. percent response vs DMSO, % at 10 µM. 330,000 compounds, 0.3% hits;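 active means percent response vs DMSO below 50%; inconclusive means fewer than 70 events counted for the yeast strain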;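 further: median channel GFP fluorescence of the barcoded RPL19A-GFP strain; ratio of sample median GFP to plate DMSO average so 100% = DMSO; lower means less RPL19A-GFP as with rapamycin TOR inhibition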
Cmpd fluor yeast: flagged as fluorescent in efflux inhibitor counter-screen; shares compounds with Efflux pump mplx; S. cerevisiae AD/pABC3, compound fluorescence, flow cytometry; fluorescence ratio to DMSO, % at 10 µM; 1,700 compounds, 4% hits; AID 588517;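 active means fluorescence ratio to DMSO above its plate's cutoff, the plate mean ratio plus 5 SD, cut at about 210% in these data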;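 further: unstained yeast with no Nile Red so the signal is compound autofluorescence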
Mdr1 pump inh: inhibitors of Candida albicans Mdr1 efflux, confirmation, flow cytometry, singleplex, Cherry Pick1 set; inhibition, % at 10 µM; AID 588518, 2011; S. cerevisiae AD/CaMDR1, Nile Red efflux; shares compounds with Efflux pump mplx; 1,700 compounds, 1% hits; in the data active means inhibition above about 26%;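 further: 0% = DMSO vehicle and 100% = reference inhibitor; higher means more Nile Red retained so more efflux inhibition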
Cdr2 pump inh: inhibitors of Candida albicans Cdr2 efflux pump, confirmation, S. cerevisiae AD/CaCDR2, flow cytometry, cherry pick 1, singleplex; shares compounds with Efflux pump mplx; Nile Red retention; Nile Red retention ratio vs DMSO, % at 10 µM; 1,700 compounds, 4% hits; in the data active means Nile Red retention ratio vs DMSO above about 190%;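 further: higher ratio means more blocking of Cdr2 efflux of the dye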
CaCdr1 efflux inh: inhibitors of Candida albicans Cdr1 efflux pump, confirmation, S. cerevisiae AD/CaCDR1, flow cytometry, cherry pick 1, singleplex; shares compounds with Efflux pump mplx; Nile Red efflux; inhibition, % at 10 µM; 1,700 compounds, 1% hits; AID 588522, 2011;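 active means inhibition above the screen-wide mean plus twice its standard deviation, cut at about 32% in these data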
An asterisk follows results filed as active; u = inconclusive; x = not tested or not shown. Hits are enriched below; roughly 1.3% of the tested compounds scored in any of these assays.

SMILES | Efflux pump mplx | LAP4 TOR yeast | MEP2 TOR yeast | CIT2-GFP yeast | AGP1 TOR yeast | RPL19A-GFP yeast | Cmpd fluor yeast | Mdr1 pump inh | Cdr2 pump inh | CaCdr1 efflux inh
O=C(NCc1cccc(Cl)c1)C1CCC(=O)N(CCCN2CCCC2=O)C1 (configuration not stated) | 0 | 75 | 94 | 98 | 91 | 106 | x | x | x | x
O=C(NC1CCCCCC1)C(=O)NC1CC1 | 0 | 101 | 111 | 106 | 94 | 102 | x | x | x | x
CN=C1S/C(=C\c2ccc(SC)cc2)C(=O)N1C | 1 | 114 | 97 | 85 | 88 | 96 | x | x | x | x
CN(C)CCN(C(=O)c1ccc(S(=O)(=O)N2CCc3ccccc32)cc1)c1nc2ccc(F)cc2s1 | 0.4* | 106 | 114 | 105 | 103 | 104 | 110 | 0 | 108 | 0
O=C(CCl)Nc1ccc2c(c1)OCO2 | 1.2* | 105 | 102 | 108 | 104 | 99 | 82 | 0 | 91 | 0
COC(=O)C1=COC(C)C2CN3CCc4c([nH]c5cc(OC)c(OC)cc45)C3CC12 (configuration not stated) | 0.9* | 103 | 114 | 103 | 108 | 98 | 107 | 0 | 119 | 0
CCCC(=O)N1CCN(c2nc3ccccc3s2)CC1 | 0 | 91 | 90 | 92 | 89 | 89 | x | x | x | x
O=C(COC(=O)c1cccc(Cl)c1)NCCN1C(=O)CSC1=O | 0 | 98 | 101 | 104 | 103 | 102 | 96 | 0 | 90 | 0
O=C(COC(=O)/C=C/c1cccc(C(F)(F)F)c1)Nc1ccc(Cl)cn1 | 0.6* | 105 | 98 | 90 | 100 | 100 | 102 | 0 | 92 | 0
CC(=O)N1CCOc2ccc(S(=O)(=O)N3CC(C)CC(C)C3)cc21 (configuration not stated) | 0 | 83 | 88 | 98 | 97 | 95 | x | x | x | x
CC(=O)c1ccc(-n2c(CCC(=O)O)ccc2-c2cccs2)cc1 | 0 | 100 | 99 | 100 | 104 | 97 | x | x | x | x
CC1(c2ccccc2)NC(=O)N(CC(=O)Nc2ccccc2C(=O)NC2CC2)C1=O (configuration not stated) | 0 | 104 | 101 | 103 | 108 | 106 | x | x | x | x
COc1cccc(C(=O)COc2ccc3c(C)c(Cc4ccccc4)c(=O)oc3c2)c1 | 7.5* | 85 | 108 | 108 | 91 | 105 | 103 | 0 | 96 | 0
Cc1ccc(C(=O)N/C(=C/c2ccco2)C(=O)N2CCCCC2)cc1 | 0 | 96 | 87 | 96 | 96 | 96 | x | x | x | x
O=C(COC(=O)CCN1C(=O)/C(=C\C=C\c2ccccc2)SC1=S)Nc1cc(F)ccc1F | 0.8* | 108 | 106 | 91 | 96 | 97 | 105 | 0 | 106 | 0
CCC(C)[C@H](NS(=O)(=O)c1ccc(C)cc1)C(=O)N1CCC(C(=O)N2CCC(C(=O)OC)CC2)CC1 (some centres not stated) | 0 | 103 | 109 | 90 | 99 | 93 | x | x | x | x
Cc1ccc(NC(=O)CCn2cnc3ccccc3c2=O)cc1 | 0 | 95 | 98 | 89 | 103 | 98 | x | x | x | x
Cc1cc2c(ncn2C)c(NS(=O)(=O)c2ccc(Cl)cc2)c1C | 0 | 90 | 102 | 99 | 99 | 102 | x | x | x | x
CCCOc1cc(N(CC)CC)ccc1/C=C(/C#N)c1nc2ccc(C)cc2[nH]1 | 0.7* | 110 | 125 | 105 | 104 | 102 | 241* | 0 | 127 | 0
O=C(CSc1nc2nc3c(cc2c(=O)n1-c1ccccc1)CCCC3)Nc1cccc2ccccc12 | 1.1* | 106 | 113 | 87 | 92 | 98 | 95 | 0 | 142 | 0
Nc1ncnc2c1ncn2[C@@H]1O[C@H](CNCC#Cc2ccccc2)[C@@H](O)[C@H]1O | 0 | 90 | 90 | 93 | 99 | 94 | x | x | x | x
O=C(Cn1c(=O)cnc2ccccc21)NNC(=O)c1ccccc1Cl | 0 | 101 | 105 | 107 | 110 | 105 | x | x | x | x
CC(C)(C)[C@@H]1CCC(=O)N(CC[C@H](Sc2ccc(Br)cc2)c2ccccc2)CC1 | 0 | 78 | 88 | 73 | 80 | 92 | x | x | x | x
O=C(/C=C/c1ccccc1[N+](=O)[O-])N1CCc2ccccc2C1 | 0 | 90 | 96 | 94 | 95 | 100 | x | x | x | x
CC(C)/C=C/CN1CCC(Oc2ccc(C(=O)N3CCCC3)cc2)CC1 | 0 | 102 | 94 | 100 | 98 | 98 | x | x | x | x
SMILES | Efflux pump mplx | LAP4 TOR yeast | MEP2 TOR yeast | CIT2-GFP yeast | AGP1 TOR yeast | RPL19A-GFP yeast | Cmpd fluor yeast | Mdr1 pump inh | Cdr2 pump inh | CaCdr1 efflux inh
CCC(C)N(C(=O)Cn1nnc(-c2ccc(F)cc2)n1)C1CCS(=O)(=O)C1 (configuration not stated) | 0.5* | 104 | 97 | 100 | 103 | 101 | 114 | 1 | 123 | 0
COc1ccccc1OCCC(=O)OCC(=O)NCc1ccc(F)cc1 | 0 | 97 | 101 | 104 | 99 | 100 | x | x | x | x
COc1ccccc1C(=O)Nc1ccnn1C1CCN(C/C=C/c2ccc(F)cc2)CC1 | 0 | 101 | 104 | 106 | 107 | 109 | x | x | x | x
Cc1ccccc1OCc1nc2ccccc2n1C | 0 | 110 | 91 | 100 | 94 | 98 | x | x | x | x
CCNc1ccc(C(=O)OCC(=O)NCCN2C(=O)CSC2=O)cc1[N+](=O)[O-] | 0 | 106 | 101 | 104 | 102 | 113 | x | x | x | x
CCN(CC(=O)Nc1cc(Cl)ccc1C)C(=O)c1cc([N+](=O)[O-])ccc1N1CCOCC1 | 0 | 97 | 90 | 89 | 102 | 91 | x | x | x | x
C[C@]12C=CC(=O)C=C1CCC1C2CC[C@@]2(C)C1CCC21OCCO1 (some centres not stated) | 0 | 89 | 91 | 105 | 94 | 98 | x | x | x | x
O=C(N/N=C/c1cccc(F)c1)c1c(O)c2c([nH]c1=O)CCCC2 | 8.9* | 94 | 93 | 103 | 103 | 99 | 84 | 0 | 100 | 0
Cc1cc(=O)oc2cc(NS(=O)(=O)c3ccc(F)cc3)ccc12 | 0 | 108 | 93 | 98 | 104 | 98 | x | x | x | x
COCCCOc1ccnc(CS(=O)c2nc3ccccc3[nH]2)c1C (configuration not stated) | 0 | 117 | 95 | 73 | 78 | 101 | x | x | x | x
